The text below walks through data of PubChem BioAssay (NCATS).

Several values for one entry are separate records, joined by “and”; a condition that tells them apart may be missing. Equal values may be shown once. Records with an inconclusive call do not appear. A number with no mark means an inactive call. The call rests on the fitted dose curve.

Chain of Bile acid receptor (Homo sapiens) (Q96RI1 whole entry, looked up): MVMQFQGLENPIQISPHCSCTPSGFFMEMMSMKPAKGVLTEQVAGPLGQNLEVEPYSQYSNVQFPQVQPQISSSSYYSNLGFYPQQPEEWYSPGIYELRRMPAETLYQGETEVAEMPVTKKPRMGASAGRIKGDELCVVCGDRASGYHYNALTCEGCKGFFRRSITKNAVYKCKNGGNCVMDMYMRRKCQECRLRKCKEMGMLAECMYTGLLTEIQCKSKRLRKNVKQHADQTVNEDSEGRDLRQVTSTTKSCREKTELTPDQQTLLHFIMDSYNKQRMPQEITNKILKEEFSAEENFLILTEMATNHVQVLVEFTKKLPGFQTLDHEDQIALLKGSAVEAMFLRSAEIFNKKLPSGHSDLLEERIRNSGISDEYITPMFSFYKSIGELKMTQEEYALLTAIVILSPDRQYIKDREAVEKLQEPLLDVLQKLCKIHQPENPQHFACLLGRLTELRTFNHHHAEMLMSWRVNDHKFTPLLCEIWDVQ

The target in this test is Bile acid receptor (Homo sapiens) (UniProt Q96RI1). Kind of test: qHTS assay for small molecule agonists of farnesoid X receptor signaling (AID 588527).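 Further: series mostly up to about 77 µM; 0% = vehicle basal and 100% = reference agonist.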 The note with it: HEK293T FXR-UAS-bla, beta-lactamase ratio, 16 h; activation: stronger effect = higher value. From the text:
NIH Chemical Genomics Center [NCGC] U.S. Environmental Protection Agency [EPA] National Institutes of Environmental Health Sciences [NIEHS] National Toxicology Program [NTP] NCGC Assay Overview The farnesoid-X-receptor (FXR), a nuclear hormone receptor is highly expressed in liver, intestine, kidney and adrenal cortex. Natural ligands of FXR are the bile acids (Cholic acid, Chenodeoxy cholic acid etc). It is an important regulator of diverse metabolic pathways, including the bile acid homeostasis, lipid and glucose metabolisms. FXR regulates the expression of target genes by binding either as a monomer or as a heterodimer with RXR (retinoid X receptor). As FXR regulates a large number of target genes involved in bile acid, lipoprotein and glucose metabolisms, it is a potential pharmacological target for bile acid and lipid disorders. Thus screening environmental chemicals on FXR signaling can be used for the studies focused on metabolic syndrome, hepatic and intestinal toxicity etc.
NCGC Assay Protocol Summary Using a beta-lactamase reporter-gene under control of Farnesoid X receptor (FXR) response element, a cell-based assay [GeneBLAzer FXR-UAS-bla assay developed by Invitrogen] was used to measure FXR ligands signaling. GeneBLAzer FXR-UAS-bla HEK293T cells were used with assay medium containing 10% dialyzed FBS. The assay was performed in clear bottom black Greiner 1536-well plates. Chenodeoxycholic acid and Guggulsterone were used in the screen as agonist and antagonist positive controls respectively. Library compounds were measured for their ability to stimulate the reporter gene activity. Compounds were screened in a titration series in 1536-well format. […] Data was normalized relative to Chenodeoxycholic acid control (100 uM, 100%), and DMSO only wells (basal, 0%). Concentration-response titration points for each compound were fitted to the Hill equation yielding concentrations of half-maximal stimulation (EC50) and maximal response (efficacy) values. qHTS protocol for FXR beta-lactamase assay in agonist mode [Step] [Parameter] [Value] [Description] 1. Reagent; 6 uL; 5000 cells/well 2. Incubation; 37 C for 5-7 hrs 3. Compounds; 23 nL; 0.59 nM to 92 uM 4. Controls (Chenodeoxycholic acid); 23 nL, - One column with dose response, start 200 uM, 1:2 dilutions in duplicates - Final concentrations of 100 uM and 60 uM in two columns 5. Incubation; 37 C for 16 hrs 6. Detection reagent; 1 uL of CCF4-dye 7. Incubation; RT for 2 hrs 8. Detection; Fluorescence; Envision plate reader
On to `Cc1cc(C)c(N)cc1C`, for which the activation is -1.7%.

`CCOP(=S)(S)OCC`: the activation is 1.65%.

`CCN(CC)c1ccc(N)cc1`: the activation is -0.874%.

On to `O=C(O)c1c(Cl)ccc2cc(Cl)cnc12`, for which the activation is 0.431%.

Regarding `CCCCCCCCCCCCN(C)C`, the activation is 2.94%.

`CCCCCCCCCCO`: the activation is -3.92%.

On to `C=CC(=O)CC`, for which the activation is 3.81%.

For `CC(C)c1ccccc1`, the activation was -3.82%.

In the case of `Cc1ccccc1OCC1CO1` (stereo not given), the activation is -1.27%.

With `CC1(c2ccc(Oc3ccccc3)cc2)OC(=O)N(Nc2ccccc2)C1=O` (stereo not given), the activation is 4.14%.

As for `O=c1oc2cc(O)ccc2c2oc3cc(O)ccc3c12`, the activation was 8.73%.

As to `Cc1nc(N(C)C)nc(OC(=O)N(C)C)c1C`, the activation is 2.16%.

Consider `C=C(C)C(=O)OCCCCCCCCCC`, for which the activation was -1.22%.

`C(=NC1CCCCC1)=NC1CCCCC1`: the activation was 1.63%.

`CN(C)CCCCCCN(C)C`: the activation was -2.62%.

Consider `CCOP(=O)(NC(C)C)Oc1ccc(S(C)(=O)=O)c(C)c1` (stereo not given), for which the activation is -2.2%.

Consider `CCCCOCCOCCOCCCC`, for which the activation was -0.244%.

Regarding `C=C(C)c1ccccc1`, the activation is -3.16%.

On to `Nc1ccc(N)c2c1C(=O)c1c(N)ccc(N)c1C2=O`, for which the activation is -0.332%.

As for `CCCCCCCCn1sccc1=O`, the activation is 6.4%.

With `COC(=O)c1c(Cl)nn(C)c1S(=O)(=O)NC(=O)Nc1nc(OC)cc(OC)n1`, the activation was 3.79%.

As for `Nc1c(N=Nc2ccc(S(=O)(=O)CCOS(=O)(=O)O)cc2)c(S(=O)(=O)O)cc2cc(S(=O)(=O)O)c(N=Nc3ccc(S(=O)(=O)CCOS(=O)(=O)O)cc3)c(O)c12`, the activation is 4.58%.

Take `O=C(Nc1ccccc1)Nc1cnns1`: the activation was -0.107%.

`CC[C@H](C)C1O[C@]2(C=C[C@@H]1C)C[C@@H]1C[C@@H](C/C=C(\C)[C@@H](O[C@H]3C[C@H](OC)[C@@H](O[C@H]4C[C@H](OC)[C@H](NC(C)=O)[C@H](C)O4)[C@H](C)O3)[C@@H](C)/C=C/C=C3\CO[C@@H]4[C@H](O)C(C)=C[C@@H](C(=O)O1)[C@]34O)O2` (stereo not given in full): the activation is 6.91%.

For `Cc1ccccc1Br`, the activation was -2.02%.

For the compound `CN(C)c1ccc(N=O)cc1`, the activation is -4.92%.

On to `CC(C)(C)CC(C)(C)c1ccc(OCCO)cc1`, for which the activation was 2.48%.

Regarding `O=C(O)c1ccc(O)cc1O`, the activation is 1.07% and -1.82%.

For `CCCC/C=C\CCCCCCCCO`, the activation is -5.44%.

As to `CCCC1COC(Cn2cncn2)(c2ccc(Cl)cc2Cl)O1` (stereo not given), the activation was 0.69%.

Take `CCO[Si](CCC#N)(OCC)OCC`: the activation was 0.364%.

In the case of `COCc1cnc(C2=NC(C)(C(C)C)C(=O)N2)c(C(=O)O)c1` (stereo not given), the activation was -0.497%.

Regarding `CC(C)C1(C)N=C(c2ncccc2C(=O)O)NC1=O` (stereo not given), the activation is -1.77%.

As for `COc1ccc(O)c(C(C)(C)C)c1`, the activation is -2.62%.

`Cc1c(N)cccc1Cl`: the activation is -0.769%.

Turning to `COP(=O)(OC)O/C(=C\Cl)c1cc(Cl)c(Cl)cc1Cl`, the activation is -2.88%.

Regarding `S=C1NC=NC2N=CNC12` (stereo not given), the activation was -5.16%.

For `CCCCCCc1ccc(-c2ccc(C#N)cc2)cc1`, the activation was -1.9%.

For the compound `CCCCCCCC/C=C\CCCCCCCC(=O)O`, the activation was -0.994% and -1.49%.

Regarding `O=S1OC[C@@H]2[C@H](CO1)[C@@]1(Cl)C(Cl)=C(Cl)[C@]2(Cl)C1(Cl)Cl` (stereo not given in full), the activation was 1.84% and 4.33%.
